Assay outcomes as filed in PubChem.
M1 PAM – positive allosteric modulators of human M1 muscarinic receptor; P11229; CHO-K1 hM1, Fluo-8 calcium fluorescence, ACh EC20; 0% = ACh EC20, 100% = maximal ACh; activation, % at 3 µM; 360,000 compounds, 0.088% hits; in the data active means activation above about 19%, passing the limit was not always enough
Target sequence (P11229 whole entry, looked up): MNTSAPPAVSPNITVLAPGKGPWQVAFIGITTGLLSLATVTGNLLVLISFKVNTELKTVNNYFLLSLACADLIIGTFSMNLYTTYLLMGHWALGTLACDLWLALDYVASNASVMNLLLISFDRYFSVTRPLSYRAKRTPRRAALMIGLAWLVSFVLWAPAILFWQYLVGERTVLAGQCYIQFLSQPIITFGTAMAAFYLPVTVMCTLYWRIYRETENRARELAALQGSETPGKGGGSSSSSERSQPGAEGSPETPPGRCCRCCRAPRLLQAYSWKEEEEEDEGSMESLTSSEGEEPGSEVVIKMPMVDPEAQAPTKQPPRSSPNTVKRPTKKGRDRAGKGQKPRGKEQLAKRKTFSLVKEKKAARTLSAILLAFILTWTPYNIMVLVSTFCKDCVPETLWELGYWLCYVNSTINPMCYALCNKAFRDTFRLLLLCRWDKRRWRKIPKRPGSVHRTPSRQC
M1 antag – human CHRM1 antagonism; P11229; CHO-K1 hM1, Fluo-8 calcium fluorescence, ACh EC80 antagonist; inhibition, % at 3 µM; 360,000 compounds, 1.3% hits; AID 588852;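 active means percent inhibition above its own plate's cutoff, namely the mean of that plate's compound wells plus 3 SD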;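 further: peak over basal fluorescence ratio during 140 s after agonist addition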
CHO-K1 Ca ag – counter-screen for M1 agonists: effect in parental CHO-K1 cells; Fluo-8 calcium fluorescence; scaled to maximal ATP response, vehicle zero; activation, % at 3 µM; 360,000 compounds, 0.48% hits; AID 602248; in the data active means activation above about 15%;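 further: untransfected CHO-K1 host cells lacking M1 receptor as counterscreen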
CHO-K1 Ca antag – nonselective inhibitor or artifact in parental CHO-K1 cells; ATP-induced calcium, Fluo-8 fluorescence; inhibition, % at 3 µM; 360,000 compounds, 0.6% hits; AID 602250;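 active means inhibition above a per-plate cutoff, the plate's mean sample inhibition plus 3 SD, cut at about 24% in these data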
M1 ag – activates human CHRM1 receptor; 360,000 compounds, 0.33% hits; CHO-K1 hM1, Fluo-8 calcium fluorescence, agonist mode; 0% DMSO, 100% acetylcholine EC100; activation, % at 3 µM;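 active means activation above the run's mean compound activation plus 3 SD, cut at about 16% in these data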;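 further: peak over basal fluorescence ratio within a 140 s kinetic read after compound addition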
CHO-K1 Ca PAM – M1 PAM counterscreen hit in parental CHO-K1 cells; AID 602247; ATP EC20, Fluo-8 calcium fluorescence; 0% at ATP EC20, 100% at ATP max; activation, % at 3 µM; 360,000 compounds, 0.02% hits;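 active means activation above the run cutoff, the mean activation of all test compounds plus 3 SD, cut at about 40% in these data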;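 further: peak over basal fluorescence ratio in a 140 s read after ATP addition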
A number is an active result. Only some compounds are listed: those with a hit (about 2.3% of all), similar ones and a draw of the others.

CN(c1ccccc1)S(=O)(=O)c1cccc(NS(=O)(=O)c2cccc(C(=O)O)c2)c1 was read as M1 PAM inactive, M1 antag inactive, CHO-K1 Ca ag inactive, CHO-K1 Ca antag inactive, M1 ag inactive and CHO-K1 Ca PAM inactive.
`COc1ccc(NC(=O)NCCCN2CCC(Cc3ccccc3)CC2)cc1` gave M1 PAM inactive, M1 antag inactive, CHO-K1 Ca ag inactive, CHO-K1 Ca antag inactive, M1 ag inactive and CHO-K1 Ca PAM inactive.
Screening O=C(CNC(=O)c1ccc(Br)o1)NC12CC3CC(CC(C3)C1)C2 returned M1 PAM inactive, M1 antag inactive, CHO-K1 Ca ag inactive, CHO-K1 Ca antag inactive, M1 ag inactive and CHO-K1 Ca PAM inactive.
Screening CCCS(=O)(=O)N1CCCC(C(=O)NCCN(Cc2ccccc2)C(C)C)C1 (stereo not drawn) returned M1 PAM inactive, M1 antag inactive, CHO-K1 Ca ag inactive, CHO-K1 Ca antag 32, M1 ag inactive and CHO-K1 Ca PAM inactive.
Cc1nn(Cc2ccc(Cl)cc2)c(C)c1NC(=O)C(c1ccccc1)c1ccccc1 was read as M1 PAM inactive, M1 antag inactive, CHO-K1 Ca ag inactive, CHO-K1 Ca antag inactive, M1 ag inactive and CHO-K1 Ca PAM inactive.
`COCc1cc(C)nc(SCC(=O)Nc2cccc3cccnc23)c1C#N` gave M1 PAM inactive, M1 antag inactive, CHO-K1 Ca ag inactive, CHO-K1 Ca antag 25, M1 ag inactive and CHO-K1 Ca PAM inactive.
CCOC(=O)c1sc(NC(=O)Nc2ccccc2Cl)cc1C was read as M1 PAM inactive, M1 antag inactive, CHO-K1 Ca ag inactive, CHO-K1 Ca antag inactive, M1 ag inactive and CHO-K1 Ca PAM inactive.
c1cc2c(cc1Nc1nc(-c3ccc4c(c3)OCO4)cs1)OCCO2 was read as M1 PAM inactive, M1 antag inactive, CHO-K1 Ca ag inactive, CHO-K1 Ca antag 26.4, M1 ag inactive and CHO-K1 Ca PAM inactive.
`CC(C)(C)n1nnnc1C(c1ccccc1)N1CCN(C/C=C/c2ccccc2)CC1` (stereo not drawn) gave M1 PAM inactive, M1 antag 63, CHO-K1 Ca ag inactive, CHO-K1 Ca antag inactive, M1 ag inactive and CHO-K1 Ca PAM inactive.
O=c1c2cc(F)ccc2sn1-c1ccccc1 was read as M1 PAM inactive, M1 antag inactive, CHO-K1 Ca ag 19.1, CHO-K1 Ca antag inactive, M1 ag inactive and CHO-K1 Ca PAM inactive.
CCN(CC(=O)Nc1ccc(NC(C)=O)cc1)C(=O)C1CC1 was read as M1 PAM inactive, M1 antag inactive, CHO-K1 Ca ag inactive, CHO-K1 Ca antag inactive, M1 ag inactive and CHO-K1 Ca PAM inactive.
Screening Cn1c(-c2ccc3c(c2)OCO3)cnc1NCc1ccccc1Cl returned M1 PAM inactive, M1 antag 94, CHO-K1 Ca ag inactive, CHO-K1 Ca antag inactive, M1 ag inactive and CHO-K1 Ca PAM inactive.
For COc1ccc(-c2c(N)cnc(C(=O)O)c2C)c(OCc2ccccc2)c1OC the results were M1 PAM inactive, M1 antag inactive, CHO-K1 Ca ag inactive, CHO-K1 Ca antag inactive, M1 ag inactive and CHO-K1 Ca PAM inactive.
COc1ccc(Cl)cc1N(CC(=O)NCc1ccccn1)S(=O)(=O)c1ccc(C)cc1 was read as M1 PAM inactive, M1 antag inactive, CHO-K1 Ca ag inactive, CHO-K1 Ca antag inactive, M1 ag inactive and CHO-K1 Ca PAM inactive.
`C/C(=N\OC(=O)c1c(-c2ccccc2Cl)noc1C)c1nccs1` gave M1 PAM inactive, M1 antag inactive, CHO-K1 Ca ag inactive, CHO-K1 Ca antag inactive, M1 ag inactive and CHO-K1 Ca PAM inactive.
`Cc1ccc2c(c1)NC(=O)C(CC(=O)NCCN(CC(C)C)CC(C)C)O2` (stereo not drawn) gave M1 PAM inactive, M1 antag 27.5, CHO-K1 Ca ag inactive, CHO-K1 Ca antag inactive, M1 ag inactive and CHO-K1 Ca PAM inactive.
Screening COc1ccc(CCNC(=O)c2cccc(C(=O)NCCc3ccc(OC)cc3)n2)cc1 returned M1 PAM inactive, M1 antag inactive, CHO-K1 Ca ag inactive, CHO-K1 Ca antag inactive, M1 ag inactive and CHO-K1 Ca PAM inactive.
Cc1ccc(S(=O)(=O)n2c(C)nc3cc(C)ccc32)cc1 was read as M1 PAM inactive, M1 antag inactive, CHO-K1 Ca ag inactive, CHO-K1 Ca antag inactive, M1 ag inactive and CHO-K1 Ca PAM inactive.
For CC(c1ccccc1)n1c(SCC(=O)Nc2ccccc2)n[nH]c1=O (stereo not drawn) the results were M1 PAM inactive, M1 antag inactive, CHO-K1 Ca ag inactive, CHO-K1 Ca antag inactive, M1 ag inactive and CHO-K1 Ca PAM inactive.
`N#Cc1cccc(NC(=O)CSc2ccc3c4c(cccc24)C(=O)c2ccccc2-3)c1` gave M1 PAM inactive, M1 antag 32.0, CHO-K1 Ca ag inactive, CHO-K1 Ca antag inactive, M1 ag 44.4 and CHO-K1 Ca PAM inactive.
`CCOC(=O)C1=C(O)/C(=C\c2ccc(CNC(=O)C(=O)Nc3ccccc3)o2)N=C1C` gave M1 PAM inactive, M1 antag inactive, CHO-K1 Ca ag inactive, CHO-K1 Ca antag 28.2, M1 ag inactive and CHO-K1 Ca PAM inactive.
Screening CC(=O)c1cc2c(cc1NC(=O)c1ccco1)OCCO2 returned M1 PAM inactive, M1 antag inactive, CHO-K1 Ca ag inactive, CHO-K1 Ca antag 25, M1 ag inactive and CHO-K1 Ca PAM inactive.
NC(=O)c1ccc(C(F)(F)F)n(Cc2c(Cl)cccc2Cl)c1=O was read as M1 PAM 20.2, M1 antag inactive, CHO-K1 Ca ag inactive, CHO-K1 Ca antag inactive, M1 ag inactive and CHO-K1 Ca PAM inactive.
Cc1ccc(NC(=O)CSC2=C(C#N)C(c3ccco3)CC(=O)N2)cc1 (stereo not drawn) was read as M1 PAM inactive, M1 antag inactive, CHO-K1 Ca ag inactive, CHO-K1 Ca antag inactive, M1 ag inactive and CHO-K1 Ca PAM inactive.
NCC(O)CN(c1ccccc1)c1ccccc1 (stereo not drawn) was read as M1 PAM inactive, M1 antag inactive, CHO-K1 Ca ag inactive, CHO-K1 Ca antag inactive, M1 ag inactive and CHO-K1 Ca PAM inactive.
Screening CC(=O)c1ccc(NC(=S)N(CCCN(C)C)Cc2ccccc2)cc1 returned M1 PAM inactive, M1 antag 44, CHO-K1 Ca ag inactive, CHO-K1 Ca antag inactive, M1 ag inactive and CHO-K1 Ca PAM inactive.
Screening CC(NC(=O)c1ccc(Cl)c(S(=O)(=O)N2CCCCCC2)c1)c1cccnc1 (stereo not drawn) returned M1 PAM inactive, M1 antag 37, CHO-K1 Ca ag inactive, CHO-K1 Ca antag inactive, M1 ag inactive and CHO-K1 Ca PAM inactive.
For CCN=C1SC(CC(=O)NCC)C(=O)N1CC (stereo not drawn) the results were M1 PAM inactive, M1 antag inactive, CHO-K1 Ca ag inactive, CHO-K1 Ca antag inactive, M1 ag inactive and CHO-K1 Ca PAM inactive.
CSCCC(NC(=O)c1ccco1)C(=O)NCC1CCCCC1 (stereo not drawn) was read as M1 PAM 24.4, M1 antag inactive, CHO-K1 Ca ag inactive, CHO-K1 Ca antag inactive, M1 ag inactive and CHO-K1 Ca PAM inactive.
`CCOc1ccc(C(=O)NCC(=O)N2CCN(C/C=C/c3ccccc3)CC2)cc1OCC` gave M1 PAM inactive, M1 antag 30, CHO-K1 Ca ag inactive, CHO-K1 Ca antag inactive, M1 ag 27 and CHO-K1 Ca PAM inactive.
